The list is not random: actives were taken first. Their share in the collection is about 2.7%.
SENP7 block: SENP7 protease inhibition | Q9BQF6 | recombinant SENP7, Z-RLRGG-aminoluciferin luminescence, 40 min | inhibition, % at 5 µM | 330,000 compounds, 1.5% hits | AID 434973;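 active = inhibition above about 50% at the single test dose, limit read from the data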
Target sequence (Q9BQF6 706-1050 limits assumed): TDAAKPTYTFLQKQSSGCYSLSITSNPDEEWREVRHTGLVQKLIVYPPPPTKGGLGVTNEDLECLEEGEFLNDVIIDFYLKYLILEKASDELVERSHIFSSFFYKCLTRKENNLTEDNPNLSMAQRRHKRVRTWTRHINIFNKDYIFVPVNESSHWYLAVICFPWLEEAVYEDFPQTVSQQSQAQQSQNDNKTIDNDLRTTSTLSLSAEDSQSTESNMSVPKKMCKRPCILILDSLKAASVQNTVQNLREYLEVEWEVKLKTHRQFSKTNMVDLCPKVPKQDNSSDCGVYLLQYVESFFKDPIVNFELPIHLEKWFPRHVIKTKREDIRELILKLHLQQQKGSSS
SENP8 block-1: inhibitors of human SENP8 protease. 330,000 compounds, 1.2% hits. Q96LD8. purified SENP8, Z-RLRGG-aminoluciferin cleavage, luminescence. inhibition, % at 10 µM; in the data active = inhibition above about 50%
HSP90 refold inh: HSP90 refolding inhibition in rabbit reticulocyte lysate. 290,000 compounds, 0.91% hits. AID 1789. inhibition, % at 5.6 µM. luciferase refolding luminescence, 3 h;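 active = inhibition above the screen-wide mean plus 3 SD, computed separately per campaign, cut at about 16% in these data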;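 note: inhibitors lower the luminescence because luciferase stays unfolded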
SENP6 inh: blocks the human protease SENP6. inhibition, % at 10 µM. Recombinant SENP6 catalytic domain, aminoluciferin luminescence. 330,000 compounds, 1.8% hits. Q9GZR1;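 active = inhibition above about 50% at the single tested dose, limit read from the data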
SENP8 block-2: SENP8 (human) protease inhibition; 360,000 compounds, 0.64% hits; Q96LD8; inhibition, % at 20 µM; recombinant SENP8, Nedd8 substrate fluorescence; in the data active = inhibition mostly above about 40%, no sharp cut-off; inactive = mostly below about 27%
HSP90 confirm: HSP90 inhibition, confirmation assay | shares compounds with HSP90 refold inh | rabbit reticulocyte lysate, luciferase refolding luminescence, 3 h | inhibition, % at 5.9 µM | 2,300 compounds, 64% hits | AID 1846; in the data active = inhibition above about 18%
FLuc counter: counter-screen for HSP90 inhibitors: inhibitors of firefly luciferase; shares compounds with HSP90 refold inh; purified native firefly luciferase, luminescence; inhibition, % at 5.9 µM; 2,300 compounds, 48% hits; AID 1847;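 active = inhibition above the mean inhibition of all tested sample wells plus 3 SD, cut at about 10% in these data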
Numbers stand for hits; - = inactive; . = no result shown.

SMILES | SENP7 block | SENP8 block-1 | HSP90 refold inh | SENP6 inh | SENP8 block-2 | HSP90 confirm | FLuc counter
CCOc1ccc(OCc2ccc(C(=O)Nc3cccnc3)o2)cc1 | - | - | 28 | - | - | 32 | -
O=C(NCCOc1ccccc1)C1CCN(C(=O)Nc2ccccc2)CC1 | . | . | . | . | - | . | .
Cc1cc(C(=O)CN2C(=O)c3ccccc3S2(=O)=O)c(C)n1CC1CCCO1 (stereo not drawn) | - | - | 24 | - | - | 28 | -
C/C(=N\Nc1ccc(C)c(Cl)c1)c1cccnc1 | - | - | - | - | - | . | .
CCOc1ccc(-c2nc(CN3CCCCC3CCn3cccn3)c(C)o2)cc1 (stereo not drawn) | - | - | 17.9 | - | - | 36.3 | -
COc1ccc2[nH]c(O)c(N=NC(=O)Cc3cccs3)c2c1 | - | - | 23 | - | - | - | -
Cn1cccc1C(=O)c1ccc(Cl)cc1Cl | - | - | - | - | - | . | .
CN(C)CCCn1c(N)c(C#N)c2nc3ccccc3nc21 | - | - | 47 | - | - | - | -
O=C(COc1ccc(CO)cc1)Nc1ccc(F)cc1 | - | - | - | - | - | . | .
CC(=O)Nc1cc(C(=O)OCC(=O)c2ccccc2)ccc1C | - | - | 24 | - | - | 60 | -
CCOc1ccc(NC(=O)c2ccc3c(=O)n(-c4ccc(OC)cc4OC)c(=S)[nH]c3c2)cc1 | - | - | 69.1 | - | - | - | -
Cc1cccc(NC(=O)c2ccc(C(=O)c3ccccc3)cc2)n1 | - | - | . | - | - | . | .
CC(=O)Oc1ccc(Nc2ccccc2)cc1 | - | - | 31 | - | - | 56 | -
O=C(COCc1cc(-c2ccco2)on1)NC1CCCCC1 | - | - | - | - | - | . | .
Cc1cc(C)cc(N=Cc2[nH]c3ccc(Br)c(Cl)c3c2O)c1 | . | . | - | . | - | . | .
O=C(NCc1ccccn1)c1nc(-c2ccc(C(F)(F)F)cc2)no1 | - | - | - | - | - | . | .
CC1(C)CN=C(N(Cc2ccccc2)C(=O)Nc2ccccc2)S1 | - | - | 19.0 | - | - | 29.4 | 18.7
CCc1nnc(N/N=C/c2ccc(-c3ccc([N+](=O)[O-])cc3)o2)n1N | - | - | 35.9 | - | - | - | -
CC(C)c1ccc(N(CC(=O)NCc2cccnc2)S(=O)(=O)c2ccccc2)cc1 | - | - | 27 | - | - | - | -
CC(=O)c1ccc(S(=O)(=O)N2CCN(c3nc(-c4cccnc4)nc4ccccc34)CC2)cc1 | - | - | . | - | - | . | .
COc1ccc(O)c(C(=O)CC(=O)c2ccccc2)c1 | - | - | 24.5 | - | . | - | -
NNC(=O)CN1CCCc2ccccc21 | - | - | 24.8 | - | - | 46.0 | 39.3
CCOc1ccccc1NC(=O)n1ncc2c(C)cccc21 | - | - | - | - | - | . | .
Cc1[nH]c2ccccc2c1C(C#N)(C#N)C1C(=O)c2ccccc2C1=O | - | - | 77 | - | - | 79 | -
Cc1ccc(C(=O)n2c3ccccc3c3ccccc32)cc1 | - | - | 17 | - | - | - | -
SMILES | SENP7 block | SENP8 block-1 | HSP90 refold inh | SENP6 inh | SENP8 block-2 | HSP90 confirm | FLuc counter
CCS(=O)(=O)N1CCN(c2ccc([N+](=O)[O-])c(NCc3ccccc3)c2)CC1 | - | - | - | - | - | . | .
Cc1cc(-c2ccccc2)c2c(=O)[nH][nH]c2n1 | - | - | 18.3 | - | - | - | -
CC(C)Sc1nc(SCC(=O)NCc2ccco2)c2c3c(sc2n1)COC(C)(C)C3 | - | - | 21.3 | - | - | 36.3 | -
COC(=O)CCCC1=CC2=CC(=O)C(C)(OC(=O)c3cccs3)C(=O)C2=CN1C1CCCCC1 (stereo not drawn) | - | - | . | - | - | . | .
O=C(Oc1ccc(-c2ccccc2)cc1)c1ccco1 | . | . | . | . | - | . | .
Cc1ccc2oc(/N=C(\N)NC(=O)C3CC3)nc2c1 | - | - | 26.8 | - | - | 47.8 | 40.1
O=C(Nc1cccnc1Cl)c1cc([N+](=O)[O-])ccc1Cl | - | - | - | - | - | . | .
COc1ccc(-n2ncc3c(NCCCN4CCOCC4)ncnc32)cc1 | - | - | 28 | - | - | 32 | 32
CCOC(=O)C1=C(COC(=O)/C=C/c2ccc(OC)cc2)NC(=O)NC1C (stereo not drawn) | - | - | . | - | - | . | .
CC(C)(C)n1ncc2c(=O)n(CC(=O)NCc3ccco3)cnc21 | - | - | - | - | - | . | .
Cc1nc(N/N=C/c2ccccn2)sc1C | . | . | 80 | . | . | 90 | 86
